Test results taken from PubChem BioAssay (NCI).
“And” between values parts separate entries of the source, which are not always exact repeats. Equal entries are not always repeated. About 83,000 compounds went through this panel and 20% of them were active in at least one assay; those are over-represented in the sample as a whole.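 For each line, cells grew in 96-well plates with the test compound present at a single concentration for 48 hours.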

How the values were obtained:
Experiment in all cases: NCI-60 one-dose screen, 48 h (100 = growth as untreated, 0 = no growth, -100 = all killed)
Conditions in all cases: 10 µM unless noted; active = growth percent below 10; inactive = the rest
[1] = tested on: HCT-15 colon
[2] = tested on: HT29 colon
[3] = tested on: SNB-75 CNS
[4] = tested on: SNB-19 CNS
[5] = tested on: U251 CNS
[6] = tested on: SK-MEL-5 melanoma
[7] = tested on: LOX IMVI melanoma
[8] = tested on: SK-MEL-28 melanoma
[9] = tested on: SK-MEL-2 melanoma
[10] = tested on: EKVX NSCLC
[11] = tested on: SN12C renal
[12] = tested on: UO-31 renal
[13] = tested on: TK-10 renal
[14] = tested on: ACHN renal
[15] = tested on: CAKI-1 renal
[16] = tested on: A498 renal
[17] = tested on: CCRF-CEM leukemia
[18] = tested on: MOLT-4 leukemia
[19] = tested on: PC-3 prostate
[20] = tested on: UACC-62 melanoma

Measured: growth

Cc1nc2sc(C(=O)Nc3cccc4ncccc34)c(N)c2cc1C(C)O (stereo not drawn)
inactive: [1] 64.1% | [2] 52.8% | [3] 76.6% | [4] 67.8% | [5] 83.4% | [6] 56.8% | [7] 73.8% | [8] 67.3% | [9] 35.3% | [10] 88.4% | [11] 91.8% | [12] 81.5% | [13] 103% | [14] 93.4% | [15] 89.7% | [16] 48.1% | [17] 54.4% | [18] 64%

O=C(NNc1ccccc1)c1ccccc1
inactive: [1] 47.7% and 40.7% | [3] 70.6% and 87.6% | [4] 95% and 99.3% | [5] 90.8% | [19] 75.1% and 53.8% | [6] 98.8% and 100% | [20] 29.6% and 30.9% | [7] 58.4% and 52.7% | [8] 89.8% and 108% | [9] 81.5% and 49.8% | [11] 84.5% and 80% | [12] 51.1% | [13] 65.3% | [14] 57% and 38.5% | [15] 22.7% | [16] 118% and 103% | [17] 56.8% and 49.8% | [18] 54.4% and 41.3%

O=C(/C=C/c1ccc(Cl)s1)c1ccc(Cl)s1
inactive: [1] 88.2% and 90.7% | [3] 106% and 102% | [4] 94.6% and 99.5% | [5] 92.8% and 93.3% | [6] 96% and 96.6% | [20] 94.7% and 99.6% | [7] 78.8% and 87.8% | [9] 100% and 109% | [10] 98.3% | [11] 93.3% and 91% | [12] 82.8% | [13] 94.9% and 88.9% | [14] 93.9% and 101% | [15] 92.4% | [16] 97.8% | [17] 94.8% and 90.7% | [18] 95.1% and 88.9%
